# Laboratory results published in the supplement of paper PMC9446081.
# About 220 (0.56%) of roughly 39,000 compounds showed activity. This is one part of a sample in which actives are shown more often than they occur.
# Test system: Escherichia coli K-12 BW25113
# Assay: relative growth (OD600 normalised to plate interquartile mean) (fraction); higher = less growth inhibition, active = 0.2 or less
# Details: 50 µM; LB; incubation time: overnight (16-24 h)
# 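Note: Wild-type cells incubated without shaking, value is the mean of two biological replicates.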
row,SMILES,relative growth
1,CC1=C(C(=O)O)N2C(=O)[C@H](NC(=O)[C@@H](N)c3ccccc3)[C@H]2SC1,1.02 (inactive)
2,COc1ccc(S(=O)(=O)Nc2ccc3c(c2)C(=O)N([C@@H](C)CO)C[C@H](C)[C@H](CN(C)S(=O)(=O)c2ccc(F)cc2)O3)cc1,1 (inactive)
3,C[C@@H]1CN([C@@H](C)CO)C(=O)c2cc(-c3ccc(C(=O)N(C)C)cc3)cnc2O[C@H]1CN(C)C(=O)c1cccnc1,1.03 (inactive)
4,Cc1c(N)nc([C@H](CC(N)=O)NC[C@H](N)C(N)=O)nc1C(=O)N[C@H](C(=O)N[C@H](C)[C@@H](O)[C@H](C)C(=O)N[C@H](C(=O)NCCc1nc(-c2nc(C(=O)NCCCNCCCCN)cs2)cs1)[C@@H](C)O)[C@@H](O[C@@H]1O[C@@H](CO)[C@@H](O)[C@H](O)[C@@H]1O[C@@H]1O[C@H](CO)[C@@H](O)[C@H](OC(N)=O)[C@@H]1O)c1c[nH]cn1,0.0715 (active)
5,COc1ccc(C(=O)O)c(O)c1OC,1.03 (inactive)
6,COc1ccc(-c2cnc3c(c2)C(=O)N([C@H](C)CO)C[C@H](C)[C@@H](CN(C)S(=O)(=O)c2ccc(OC)cc2)O3)cc1,1 (inactive)
7,C[C@H]1CN([C@@H](C)CO)C(=O)c2cccc(NC(=O)Nc3ccccc3)c2O[C@@H]1CN(C)S(C)(=O)=O,0.991 (inactive)
8,Cc1cc(C(=O)Nc2cccc3c2O[C@@H](CN(C)C(=O)Nc2ccc4c(c2)OCO4)[C@@H](C)CN([C@@H](C)CO)C3=O)n(C)n1,0.987 (inactive)
9,C[C@H]1CN([C@@H](C)CO)C(=O)Cc2cc(NC(=O)Nc3ccc4c(c3)OCO4)ccc2O[C@H]1CN(C)S(=O)(=O)c1cn(C)cn1,0.835 (inactive)
10,COc1ccc(S(=O)(=O)N(C)C[C@H]2Oc3c(NC(=O)C4CC4)cccc3C(=O)N([C@H](C)CO)C[C@@H]2C)cc1,0.992 (inactive)
11,CO/N=C(\C(=O)N[C@@H]1C(=O)N2C(C(=O)O[C@@H](C)OC(C)=O)=C(COC(N)=O)CS[C@H]12)c1ccco1,1.01 (inactive)
12,C[C@@H]1CN([C@H](C)CO)C(=O)c2cc(NC(=O)Cn3cnnn3)ccc2O[C@@H]1CN(C)Cc1ccncc1,1.01 (inactive)
13,C[C@@H]1CN([C@@H](C)CO)C(=O)c2cc(NS(=O)(=O)c3ccc(Cl)cc3)ccc2O[C@@H](C)CCCCO[C@H]1CN(C)Cc1ccncc1,1.01 (inactive)
14,COCC#Cc1ccc2c(c1)O[C@H](CN(C)C(=O)C1CCOCC1)[C@H](C)CN([C@@H](C)CO)S2(=O)=O,1.01 (inactive)
15,O=C(C1CC1)N1CCN(c2ncccn2)CC1,0.991 (inactive)
16,COc1ccc(NC(=O)Nc2ccc3c(c2)C(=O)N([C@H](C)CO)C[C@@H](C)[C@@H](CN(C)S(=O)(=O)c2cccs2)OCCCC[C@@H](C)O3)cc1,1.02 (inactive)
17,CC(NCCCc1cccc(C(F)(F)F)c1)c1cccc2ccccc12.Cl (centres undefined),0.0467 (active)
18,O=c1[nH]c(=O)n(C2CC(O)C(CO)O2)cc1F (centres undefined),0.0526 (active)
19,Cc1noc(C)c1NC(=O)Nc1cccc2c1O[C@@H](CN(C)Cc1ccc(Oc3ccccc3)cc1)[C@H](C)CN([C@H](C)CO)C2=O,0.995 (inactive)
